The results in this text go back to ChEMBL document CHEMBL3988442, “University of Dundee, Small-Polar-MMV Screening Library” (2021).

Common to all, as to parameters: scale not given: direction of the effect not stated beside the values
Assay [1] has as its target Protein translocase subunit SecA (Escherichia coli (strain K12)) (UniProt P10408). Description: Assay to Identify E. coli SecA ATPase Inhibitors. Particulars: 30 µM. The class given is functional.
Assay [2] concerns the target T1, Ubiquitin-activating enzyme e1, putative (Leishmania donovani (strain BPK282A1)) (UniProt E9BSI1).
T1 sequence (whole entry): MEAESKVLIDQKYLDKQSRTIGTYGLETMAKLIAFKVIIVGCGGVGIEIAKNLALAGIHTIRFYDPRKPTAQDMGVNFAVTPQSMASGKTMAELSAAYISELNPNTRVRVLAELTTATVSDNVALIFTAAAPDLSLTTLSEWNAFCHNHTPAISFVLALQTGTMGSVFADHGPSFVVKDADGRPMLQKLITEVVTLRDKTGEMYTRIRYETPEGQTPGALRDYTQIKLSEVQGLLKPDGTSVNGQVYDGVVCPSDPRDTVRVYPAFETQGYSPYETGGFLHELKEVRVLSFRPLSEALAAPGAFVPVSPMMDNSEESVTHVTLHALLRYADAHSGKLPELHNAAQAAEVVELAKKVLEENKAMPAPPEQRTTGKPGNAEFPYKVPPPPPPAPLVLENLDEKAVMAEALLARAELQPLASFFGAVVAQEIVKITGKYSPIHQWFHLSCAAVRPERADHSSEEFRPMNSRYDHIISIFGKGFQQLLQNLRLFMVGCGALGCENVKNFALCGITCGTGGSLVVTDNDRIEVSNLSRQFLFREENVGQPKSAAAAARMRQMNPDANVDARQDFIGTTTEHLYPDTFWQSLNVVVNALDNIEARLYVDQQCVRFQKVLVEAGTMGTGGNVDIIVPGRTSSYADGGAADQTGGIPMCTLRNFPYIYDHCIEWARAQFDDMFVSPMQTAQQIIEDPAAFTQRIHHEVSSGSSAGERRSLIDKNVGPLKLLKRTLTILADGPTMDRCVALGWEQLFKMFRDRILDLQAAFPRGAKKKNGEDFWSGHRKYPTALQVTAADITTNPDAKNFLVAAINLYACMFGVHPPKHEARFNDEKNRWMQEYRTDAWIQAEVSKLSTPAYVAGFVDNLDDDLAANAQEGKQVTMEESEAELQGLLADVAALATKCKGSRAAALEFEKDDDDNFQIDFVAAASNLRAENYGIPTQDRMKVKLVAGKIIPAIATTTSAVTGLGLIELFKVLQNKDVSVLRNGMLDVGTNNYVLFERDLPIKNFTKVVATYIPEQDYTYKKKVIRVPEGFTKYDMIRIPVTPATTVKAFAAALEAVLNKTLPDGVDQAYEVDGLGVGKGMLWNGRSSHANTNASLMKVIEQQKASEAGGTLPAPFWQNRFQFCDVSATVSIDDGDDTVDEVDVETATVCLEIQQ
The experiment in a line: Leishmania donovani Ubiquitin Activating Enzyme (LdE1). Particulars: 30 µM. The format is functional.

For assay [3], the target named is AMP-activated protein kinase, AMPK (Homo sapiens) (UniProt P54646+O43741+P54619+Q9UGJ0+Q9Y478+Q13131+Q9UGI9). Description: AMP-dependent Kinase enzyme assay. An in vitro enzyme assay that detects ADP turnover that is directly proportional to AMPK activity. This uses naive AMPK that is activated during the assay with MK-8722. The class given is functional. The following applies: 30 µM.

Assay [4] addresses Sialic acid-binding Ig-like lectin 9 (Homo sapiens) (UniProt Q9Y336). Description: Hs-Siglec9 ALPHAscreen SOP 20170721. Particulars: 10 µM. For orientation: In Alpha technology, singlet oxygen from a donor bead excites a nearby acceptor bead.
The subject of a further assay is Trypanosoma cruzi. The experiment in a line: Trypanosoma cruzi phosphomannomutase and mannose-1-phosphate guanylyltransferase assay. The format is functional. Particulars: 10 µM.
In assay [5] the target is T2, Arginase-2, mitochondrial (Homo sapiens) (UniProt P78540).
T2 sequence (whole entry): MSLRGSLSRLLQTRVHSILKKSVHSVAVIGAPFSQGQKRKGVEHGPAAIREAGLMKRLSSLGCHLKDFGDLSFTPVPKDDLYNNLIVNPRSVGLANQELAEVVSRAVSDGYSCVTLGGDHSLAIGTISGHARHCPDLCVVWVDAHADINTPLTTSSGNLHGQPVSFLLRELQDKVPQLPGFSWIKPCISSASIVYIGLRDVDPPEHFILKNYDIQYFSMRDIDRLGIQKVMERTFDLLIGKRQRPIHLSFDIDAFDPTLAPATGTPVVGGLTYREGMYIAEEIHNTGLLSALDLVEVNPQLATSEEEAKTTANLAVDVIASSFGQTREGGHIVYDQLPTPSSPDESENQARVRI
The experiment in a line: in vitro enzyme assay to detect the production of urea directly proportional to the activity of Arginase II. Further: in the data most compounds retested in dose-response had high values. Particulars: 33.3 µM. The format is functional.

In assay [6] the target is T3, Proteasome subunit beta (Trypanosoma cruzi) (UniProt O96673).
T3 sequence (whole entry): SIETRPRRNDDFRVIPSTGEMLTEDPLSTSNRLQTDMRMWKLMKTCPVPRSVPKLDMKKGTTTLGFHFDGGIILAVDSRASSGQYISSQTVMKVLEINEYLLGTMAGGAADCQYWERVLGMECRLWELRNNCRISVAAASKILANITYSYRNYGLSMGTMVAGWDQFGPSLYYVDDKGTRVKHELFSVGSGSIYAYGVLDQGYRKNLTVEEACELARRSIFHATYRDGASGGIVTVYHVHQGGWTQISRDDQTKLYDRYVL
Description: Trypanosoma cruzi proteasome chymotrypsin-like activity (TcProtChymo) assay. Further: in the data most compounds retested in dose-response had high values. The class given is functional. The following applies: 9.37 µM.

The species named for the next assay is Homo sapiens. The experiment in a line: To identify inhibition of the IFN signalling (Jak-Stat) pathway via expression of an eGFP reporter gene under the control of an IFN-stimulated response element (ISRE) containing MxA promoter. The format is functional. Particulars: 30 µM. On the technique in general: In a reporter assay the amount or activity of a reporter protein is the signal.

The target of assay [7] is T4, Tyrosyl-tRNA synthetase, putative (Trypanosoma cruzi (strain CL Brener)) (UniProt Q4DSP6).
T4 sequence (whole entry): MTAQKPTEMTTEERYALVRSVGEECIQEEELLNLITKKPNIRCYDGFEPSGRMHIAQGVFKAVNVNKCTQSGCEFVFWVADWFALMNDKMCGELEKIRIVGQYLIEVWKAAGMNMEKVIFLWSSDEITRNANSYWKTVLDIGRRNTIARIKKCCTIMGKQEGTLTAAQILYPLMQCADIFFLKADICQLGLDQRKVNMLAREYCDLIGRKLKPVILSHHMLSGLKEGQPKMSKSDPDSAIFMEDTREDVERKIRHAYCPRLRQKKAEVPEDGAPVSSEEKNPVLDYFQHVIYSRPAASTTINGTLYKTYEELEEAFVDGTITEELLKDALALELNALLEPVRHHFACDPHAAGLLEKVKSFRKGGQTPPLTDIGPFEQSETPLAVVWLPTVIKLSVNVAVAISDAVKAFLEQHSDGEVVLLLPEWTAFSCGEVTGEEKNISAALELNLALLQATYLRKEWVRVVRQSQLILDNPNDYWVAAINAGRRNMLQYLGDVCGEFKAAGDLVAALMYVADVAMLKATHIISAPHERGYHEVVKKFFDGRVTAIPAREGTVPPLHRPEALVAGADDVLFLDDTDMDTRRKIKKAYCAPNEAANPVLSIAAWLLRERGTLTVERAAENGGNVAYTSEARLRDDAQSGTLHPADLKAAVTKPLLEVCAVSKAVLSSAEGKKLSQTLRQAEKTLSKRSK
The experiment in a line: Trypanosoma cruzi tyrosyl tRNA synthetase (TcYRS) _High Tyrosine SOP. Further: in the data most compounds retested in dose-response had high values. The class given is functional. Particulars: 30 µM.

Assay [8] concerns the target T4, Tyrosyl-tRNA synthetase, putative (Trypanosoma cruzi (strain CL Brener)). Description: Trypanosoma cruzi tyrosyl tRNA synthetase (TcYRS) SOP. The format is functional. The following applies: 30 µM.
The target in assay [9] is Chromo domain-containing protein 1 (Saccharomyces cerevisiae (strain ATCC 204508 / S288c) (Baker's yeast)) (UniProt P32657). Description: ScCHD-1 Enzyme Inhibition Assay. Further: in the data most compounds retested in dose-response had high values. The class given is functional. Particulars: 30 µM.

For some assays here: Potency and affinity values are given separately.

Chain of Protein translocase subunit SecA (Escherichia coli (strain K12)) (P10408 whole entry): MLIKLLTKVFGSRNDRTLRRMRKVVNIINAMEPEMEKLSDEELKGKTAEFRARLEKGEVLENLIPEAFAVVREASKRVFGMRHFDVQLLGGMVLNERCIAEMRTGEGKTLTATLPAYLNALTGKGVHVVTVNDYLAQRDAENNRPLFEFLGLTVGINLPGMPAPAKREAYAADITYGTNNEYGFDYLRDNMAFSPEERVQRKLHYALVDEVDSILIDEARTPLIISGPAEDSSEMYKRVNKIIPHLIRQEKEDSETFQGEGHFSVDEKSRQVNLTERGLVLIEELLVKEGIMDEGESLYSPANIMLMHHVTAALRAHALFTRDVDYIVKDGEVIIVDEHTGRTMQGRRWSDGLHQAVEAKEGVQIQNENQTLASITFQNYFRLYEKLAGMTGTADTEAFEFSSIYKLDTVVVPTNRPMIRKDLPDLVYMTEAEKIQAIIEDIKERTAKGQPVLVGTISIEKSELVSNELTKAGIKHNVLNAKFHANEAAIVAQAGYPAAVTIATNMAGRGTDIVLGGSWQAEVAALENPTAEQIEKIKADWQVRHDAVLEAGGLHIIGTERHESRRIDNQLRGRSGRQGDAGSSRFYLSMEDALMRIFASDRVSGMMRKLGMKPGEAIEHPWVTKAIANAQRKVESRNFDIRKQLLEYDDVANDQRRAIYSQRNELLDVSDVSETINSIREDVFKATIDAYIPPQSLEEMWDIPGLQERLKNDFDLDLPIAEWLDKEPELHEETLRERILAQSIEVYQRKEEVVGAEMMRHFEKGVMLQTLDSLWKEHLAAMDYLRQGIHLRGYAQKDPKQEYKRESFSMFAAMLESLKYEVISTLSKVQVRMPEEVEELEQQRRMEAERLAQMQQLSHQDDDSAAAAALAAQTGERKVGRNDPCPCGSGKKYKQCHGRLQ
Chain of Sialic acid-binding Ig-like lectin 9 (Homo sapiens) (Q9Y336 whole entry): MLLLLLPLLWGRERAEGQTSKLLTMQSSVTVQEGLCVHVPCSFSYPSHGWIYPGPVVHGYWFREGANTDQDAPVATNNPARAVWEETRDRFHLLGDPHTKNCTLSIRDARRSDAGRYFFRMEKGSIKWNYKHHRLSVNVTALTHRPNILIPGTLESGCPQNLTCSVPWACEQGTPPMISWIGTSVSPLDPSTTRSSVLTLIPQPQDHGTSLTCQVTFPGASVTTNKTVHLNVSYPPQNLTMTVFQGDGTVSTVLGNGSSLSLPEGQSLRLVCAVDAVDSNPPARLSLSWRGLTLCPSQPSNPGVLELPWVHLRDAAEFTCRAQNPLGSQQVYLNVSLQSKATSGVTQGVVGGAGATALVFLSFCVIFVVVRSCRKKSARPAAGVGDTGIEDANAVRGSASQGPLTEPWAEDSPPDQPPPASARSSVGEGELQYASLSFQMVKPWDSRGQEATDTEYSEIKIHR
Chain of Chromo domain-containing protein 1 (Saccharomyces cerevisiae (strain ATCC 204508 / S288c) (Baker's yeast)) (P32657 whole entry, the tested form may be a part): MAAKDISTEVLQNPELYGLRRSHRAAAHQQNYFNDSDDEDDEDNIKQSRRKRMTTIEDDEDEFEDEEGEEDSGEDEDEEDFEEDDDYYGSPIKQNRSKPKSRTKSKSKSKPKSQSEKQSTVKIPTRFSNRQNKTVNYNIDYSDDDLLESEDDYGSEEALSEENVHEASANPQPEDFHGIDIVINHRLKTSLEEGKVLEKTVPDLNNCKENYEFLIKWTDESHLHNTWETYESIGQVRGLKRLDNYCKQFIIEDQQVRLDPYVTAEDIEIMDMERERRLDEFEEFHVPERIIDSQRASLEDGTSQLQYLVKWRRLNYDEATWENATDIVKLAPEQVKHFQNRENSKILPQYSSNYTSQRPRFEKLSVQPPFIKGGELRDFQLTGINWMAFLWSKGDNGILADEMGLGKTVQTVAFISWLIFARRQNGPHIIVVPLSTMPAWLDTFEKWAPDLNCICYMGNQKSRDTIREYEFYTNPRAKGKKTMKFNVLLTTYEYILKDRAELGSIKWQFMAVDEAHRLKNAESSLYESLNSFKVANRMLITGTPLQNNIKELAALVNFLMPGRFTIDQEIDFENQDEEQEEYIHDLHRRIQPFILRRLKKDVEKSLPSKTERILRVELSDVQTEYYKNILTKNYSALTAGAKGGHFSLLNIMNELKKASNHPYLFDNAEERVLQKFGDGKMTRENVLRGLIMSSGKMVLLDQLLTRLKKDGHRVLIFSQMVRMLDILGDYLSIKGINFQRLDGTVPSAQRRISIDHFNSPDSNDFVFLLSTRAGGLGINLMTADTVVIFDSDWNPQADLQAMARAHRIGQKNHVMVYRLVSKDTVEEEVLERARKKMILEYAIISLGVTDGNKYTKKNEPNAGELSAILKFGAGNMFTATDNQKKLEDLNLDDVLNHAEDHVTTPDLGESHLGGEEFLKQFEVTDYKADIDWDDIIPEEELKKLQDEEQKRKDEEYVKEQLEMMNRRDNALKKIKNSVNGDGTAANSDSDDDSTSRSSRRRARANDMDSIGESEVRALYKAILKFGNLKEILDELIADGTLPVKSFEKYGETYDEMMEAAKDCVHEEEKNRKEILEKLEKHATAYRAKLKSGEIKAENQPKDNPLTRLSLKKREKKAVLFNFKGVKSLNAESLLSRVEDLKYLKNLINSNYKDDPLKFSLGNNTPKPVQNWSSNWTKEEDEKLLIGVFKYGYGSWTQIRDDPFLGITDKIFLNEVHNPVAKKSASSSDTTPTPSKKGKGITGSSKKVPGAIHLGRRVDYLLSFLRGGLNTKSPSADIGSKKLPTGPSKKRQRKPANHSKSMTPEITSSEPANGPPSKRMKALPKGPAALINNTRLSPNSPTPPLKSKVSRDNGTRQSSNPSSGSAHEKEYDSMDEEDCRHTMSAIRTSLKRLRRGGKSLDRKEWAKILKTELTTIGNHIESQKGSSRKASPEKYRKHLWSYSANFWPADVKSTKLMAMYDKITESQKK

For `CC(C)N(CC(N)=O)Cc1csc(Cc2ccccc2)n1`, the Percent Effect was -3.88% in assay [1]; 12.7% in assay [2]; 0.223% in assay [3]; -4.46% in assay [4]; -6.7% in the assay with Trypanosoma cruzi; 0% in assay [5]. In addition, the Percent Effect is 5.82% in assay [6]; 41.7% in the assay filed under Homo sapiens; -1.48% in assay [7]; 11.4% in [8]; -6.32% in assay [9].

Take `COC(=O)N1CCCC(C(=O)NCc2cc3cccc(OC)c3o2)C1` (stereo not given): the Percent Effect in assay [1] was -4.05%; in [2] it was 7.59%; in [3] it was 3.35%; in assay [4], 19.5%; in the assay with Trypanosoma cruzi, -2.36%; in [5], 2.28%. For the same compound, the Percent Effect in assay [6] was -2.54%; in the assay listed under Homo sapiens, -18.3%; in assay [7], 3.45%; in [8], 8.86%; in [9], -3.44%.

Turning to `CN(Cc1nnc2n1CCC2)C(=O)NCCc1ccc2c(c1)OCO2`, the Percent Effect is -3.06% in assay [1]; 21.6% in assay [2]; -5.22% in assay [3]; -0.223% in [4]; -5.38% in the assay on Trypanosoma cruzi; -2.4% in [5]. Moreover, the Percent Effect is 10.6% in [6]; 18.3% in the assay listed under Homo sapiens; 7.39% in assay [7]; 16.1% in assay [8]; -6.24% in assay [9].

With `Cc1cn2c(n1)CCC(NC(=O)c1ccc(CS(C)(=O)=O)cc1)C2` (stereo not given), the Percent Effect was -7.39% in [1]; 13.2% in assay [2]; -4.52% in assay [3]; 4.15% in [4]; 7.71% with Trypanosoma cruzi; -3.06% in [5]. For the same compound, the Percent Effect is 4.68% in assay [6]; -9.1% in the assay filed under Homo sapiens; 5.39% in assay [7]; 12.2% in [8]; -9.28% in assay [9].

`CCc1noc(C(C)N2CCN(c3ccc(C#N)cn3)CC2)n1` (stereo not given): the Percent Effect in assay [1] was -5.24%; in [2] it was 10.5%; in assay [3] it was 4.88%; in [4], -4.78%; with Trypanosoma cruzi, -4.58%; in [5], -1.18%. The Percent Effect was 14.9% in assay [6]; 17.9% in the assay filed under Homo sapiens; 4.25% in assay [7]; 5.2% in assay [8]; -5.13% in assay [9].

As for `CN(C)CCN(Cc1ccc(Cl)cc1)C(=O)c1cc[nH]n1`, the Percent Effect in assay [1] was -2.91%; in assay [2], 20.8%; in assay [3] it was 3.16%; in assay [4], 18.6%; in the assay with Trypanosoma cruzi it was 2.23%; in [5], 3.53%. Also, the Percent Effect in assay [6] was 17.9%; in the assay filed under Homo sapiens it was 3.16%; in assay [7], 7.37%; in assay [8], 17.9%; in assay [9], -5.67%.

For `O=C1NCCCCC1Sc1nnc(-c2cccnc2)n1C1CC1` (stereo not given), the Percent Effect is -2.96% in [1]; 2.74% in assay [2]; 5.81% in assay [3]; 0.732% in assay [4]; -2.55% in the assay with Trypanosoma cruzi; 0% in assay [5]. In addition, the Percent Effect was 9.23% in assay [6]; -4.55% in the assay filed under Homo sapiens; 7.53% in assay [7]; 12.5% in assay [8]; -6.68% in assay [9].

Take `CCN(CC1CN(CCc2ccccn2)CCO1)c1cccnn1` (stereo not given): the Percent Effect is -2.15% in assay [1]; 0% in assay [2]; -5.23% in [3]; -0.0186% in [4]; 4.77% with Trypanosoma cruzi; 3.12% in [5]. Besides, the Percent Effect in assay [6] was 14.7%; in the assay filed under Homo sapiens, -14.7%; in [7], 0.546%; in [8], 1.24%; in assay [9], 2.6%.

On to `NC(=O)C1CCN(C(=O)Cn2nc(-c3ccccc3)oc2=O)C1` (stereo not given), for which the Percent Effect in assay [1] is -4.97%; in [2], 7.79%; in [3], 1.04%; in [4], 8.76%; with Trypanosoma cruzi, 2.46%; in [5] it was -13.8%. Further, the Percent Effect is 8.82% in [6]; -30.7% in the assay filed under Homo sapiens; 2.15% in assay [7]; 13.6% in [8]; -0.676% in [9].

As for `CC(C)Cc1noc(CN2CCN(C(=O)c3cccc(F)c3)CC2)n1`, the Percent Effect in assay [1] was -4.75%; in [2], -2.74%; in assay [3] it was 1.5%; in assay [4] it was 5.59%; with Trypanosoma cruzi, 1.39%; in assay [5], 0%. Further, the Percent Effect came out at 1.97% in [6]; 0.357% in the assay filed under Homo sapiens; 4.17% in assay [7]; 1.24% in assay [8]; 6.05% in [9].
